# Experimental data reported in PubChem BioAssay (EPA / NIEHS).
# Inconclusive results are not listed. Calls of active or inactive are those of the source. How the source made its calls, unless noted: active means hit-call score of the fitted dose curve at least 0.9, where 1 is the maximum; inconclusive means response in the unintended direction; inactive means score below 0.9.
# Columns and labels:
# [1] = Tanguay_ZF_120hpf_PE_legacy: (Legacy) Oregon State University Tanguay Lab 120 Hour Post-fertilization zebrafish Assay for Pericardial Edema (AID 2283640);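 on AC50: potency for increased incidence of pericardial edema versus DMSO baseline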
# Procedure, shortened: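 Scoring was binary, by brightfield microscopy at 120 hpf, and skipped where mortality occurred. Wild-type embryos were kept under sealed, foil-covered static exposure at 28C in 0.64% (vol/vol) DMSO.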
# [2] = Tanguay_ZF_120hpf_BRAI_legacy: (Legacy) Oregon State University Tanguay Lab 120 Hour Post-fertilization zebrafish Assay for Brain Malformation (AID 2283641)
# Procedure, shortened: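 Binary brightfield scoring of brain malformation at 120 hpf in Tropical 5D larvae held under static exposure at 28C (0.64% v/v DMSO), non-mortality endpoints skipped if dead. Positive control: 5uM trimethyltin chloride; fit versus DMSO.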
# [3] = Tanguay_ZF_120hpf_SOMI_legacy: (Legacy) Oregon State University Tanguay Lab 120 Hour Post-fertilization zebrafish Assay for Somite Malformation (AID 2283647)
# Procedure, shortened: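 Binary somite-defect scoring at 120 hpf, omitted for embryos that died, in wild-type (Tropical 5D) zebrafish with chorion removed by pronase at 4 hpf; static exposure began 6 hpf, single embryos per well, 28C, 0.64% DMSO; fitted positive versus DMSO.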
# [4] = Tanguay_ZF_120hpf_PFIN_legacy: (Legacy) Oregon State University Tanguay Lab 120 Hour Post-fertilization zebrafish Assay for Pectoral Fin Malformation (AID 2283648);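 further: each larva judged yes or no for fin defect by brightfield with dead larvae skipped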
# Procedure, shortened: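 5D WT zebrafish; pronase dechorionation 4 hpf; 1 embryo/well at 6 hpf; static exposure to 120 hpf, 28C, sealed, foil-covered; final DMSO 0.64% v/v; 5 uM trimethyltin chloride positive control; fin defect scored yes/no.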
# [5] = Tanguay_ZF_120hpf_CFIN_legacy: (Legacy) Oregon State University Tanguay Lab 120 Hour Post-fertilization zebrafish Assay for Caudal Fin Malformation (AID 2283649)
# Procedure, shortened: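 Binary brightfield scoring of caudal fin defects at 120 hpf after static, light-shielded exposure at 28C from 6 hpf. Tropical 5D embryos, chorion removed with pronase at 4 hpf, final DMSO 0.64%.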
# [6] = Tanguay_ZF_120hpf_PIG_legacy: (Legacy) Oregon State University Tanguay Lab 120 Hour Post-fertilization zebrafish Assay for Pigmentation Malformation (AID 2283650)
# Procedure, shortened: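 Pronase dechorionation at 4 hpf; embryos plated at 6 hpf, one per well; static exposure, sealed and foil-covered, 28C, to 120 hpf; pigmentation read by brightfield, binary; DMSO 0.64% baseline, 5uM trimethyltin chloride positive control.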
# [7] = Tanguay_ZF_120hpf_CIRC_legacy: (Legacy) Oregon State University Tanguay Lab 120 Hour Post-fertilization zebrafish Assay for Circulatory Malformation (AID 2283651)
# Procedure, shortened: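 Read-out: presence or absence of circulatory malformation at 120 hpf, scored by brightfield microscopy, fitted in the gain-of-signal direction against DMSO baseline. Wild-type 5D larvae were exposed from 6 hpf after enzymatic chorion removal.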
# [8] = Tanguay_ZF_120hpf_SWIM_legacy: (Legacy) Oregon State University Tanguay Lab 120 Hour Post-fertilization zebrafish Assay for Swim Bladder Malformation (AID 2283654);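 further: swim bladder malformation in each larva scored yes or no under brightfield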
# Procedure, shortened: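 Embryos lacking chorions were exposed individually and statically to test chemical from 6 to 120 hpf at 28C, with 0.64% DMSO as vehicle. At 120 hpf, swim bladder malformation was recorded as present or absent by brightfield microscopy.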
# [9] = Tanguay_ZF_120hpf_TRUN_legacy: (Legacy) Oregon State University Tanguay Lab 120 Hour Post-fertilization zebrafish Assay for Truncated Body (AID 2283655)
# Procedure, shortened: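 Binary presence/absence of truncated body is recorded at 120 hpf by brightfield, with non-mortality endpoints skipped after death. Exposure is static from 6 hpf in sealed dark plates at 28C, using dechorionated wild-type zebrafish, 0.64% DMSO.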
# [10] = Tanguay_ZF_120hpf_NC_legacy: (Legacy) Oregon State University Tanguay Lab 120 Hour Post-fertilization zebrafish Assay for Notochord and Tail Malformation (AID 2283656)
# Procedure, shortened: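 Dechorionated Tropical 5D wild-type zebrafish embryos, one per well from 6 hpf, statically exposed to 120 hpf at 28C in 0.64% DMSO final. Notochord distortion scored present/absent by brightfield; dead embryos excluded.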
# [11] = Tanguay_ZF_120hpf_TR_legacy: (Legacy) Oregon State University Tanguay Lab 120 Hour Post-fertilization zebrafish Assay for Touch Response (AID 2283667)
# Procedure, shortened: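 5D WT embryos; static exposure to 120 hpf, 28C, sealed/dark; DMSO 0.64% v/v final. TR scored present/absent; dead embryos excluded. Pos ctrl 5uM trimethyltin chloride.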
# [12] = CCTE_Padilla_ZF_144hpf_TERATOSCORE: (Legacy) CCTE's 144 Hour Post-fertilization zebrafish Assay Teratoscore, Padilla Lab (AID 2283679; active means hit-call score of the fitted dose curve at least 0.9, where 1 is the maximum; inactive means score below 0.9;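 on AC50: zebrafish embryos with chorions exposed by immersion from 6-8 hpf to 5 dpf with daily renewal; teratogenicity score from eye scoring of death hatching and malformations at 144 hpf; higher score means more developmental defects relative to DMSO baseline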)
# Procedure, shortened: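 Larvae scored by eye at 144 hpf for death, hatching and malformations after a day in clean Hanks'. Before that, daily-renewed exposure at 80 uM (0.4% DMSO, 26C) from roughly 6-8 hpf through 5 dpf, 4 embryos per chemical.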
# [13] = STM_H9_OrnithineISnorm_perc: Stemina devTOX quickPredict H9 human embryonic stem cell (hESC)-based Assay for Ornithine (ORN) Metabolite Biomarker, Normalized (AID 2283712; active means hit-call score of the fitted dose curve at least 0.9, where 1 is the maximum; inactive means score below 0.9;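 further: ornithine released into spent medium during last day measured by mass spectrometry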)
# Procedure, shortened: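 H9 human embryonic stem cells kept pluripotent receive test chemical over 72 h, refreshed daily by media exchange. Media from the closing 24 h is deproteinized and analysed by UPLC-HRMS on an amide column; ornithine signal is scaled to labelled standard and vehicle.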
# [14] = tested on: Thyroperoxidase (TPO), gene 54314; assay: CCTE_Simmons_AUR_rTPO: CCTE's Amplex UltraRed Assay for Thyroperoxidase (TPO) Inhibition, Simmons Lab (AID 2283662);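 further: potency for loss of signal meaning inhibition of peroxidase activity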
# Procedure, shortened: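 Endpoint is decreased Amplex UltraRed fluorescence after a 30-min, 37C reaction of rat thyroid microsomes with 300 uM H2O2. Eight test concentrations (5 nM–87.5 uM final) in 0.5% DMSO, three biological replicates each.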
# [15] = CCTE_Simmons_CellTiterGLO_HEK293T: Viability Assessment in CCTE's Assays for Thyroperoxidase (TPO) Inhibition, Simmons Lab (AID 2283665);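 further: cells exposed to compound for 24 h before readout; actives reduce ATP signal below DMSO vehicle meaning cytotoxicity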
# Procedure, shortened: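 HEK293T, 10 000 cells/well, DMEM + 1% FBS; 8-pt titration 5 nM–87.5 uM [final], 0.5% DMSO; 24 hr, 37C, 5% CO2; CellTiter-Glo luminescence; n=3 biological replicates.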
compound,measurement,setting,value
Cc1cc(CCN2CCN(c3nsc4ccccc34)CC2)cc2c1NC(=O)CC2(C)C,AC50,[1],2.96 µM (active)
same,AC50,[2],5.16 µM (active)
same,AC50,[3],3.88 µM (active)
same,AC50,[4],5.62 µM (active)
same,AC50,[5],6.48 µM (active)
same,AC50,[6],6.31 µM (active)
same,AC50,[7],5.83 µM (active)
same,AC50,[8],3.82 µM (active)
same,AC50,[9],3.08 µM (active)
same,AC50,[10],4.88 µM (active)
same,AC50,[11],6.3 µM (active)
same,AC50,[12],1.64 µM (active)
same,AC50,[13],5 µM (active)
CCCCOCCO,outcome,[1],inactive
same,outcome,[2],inactive
same,outcome,[3],inactive
same,outcome,[4],inactive
same,outcome,[5],inactive
same,outcome,[6],inactive
same,outcome,[7],inactive
same,outcome,[8],inactive
same,outcome,[10],inactive
same,outcome,[12],inactive
OC1CCC(C2CCCCC2)CC1 (centres undefined),outcome,[1],inactive
same,outcome,[2],inactive
same,outcome,[3],inactive
same,outcome,[4],inactive
same,outcome,[5],inactive
same,outcome,[6],inactive
same,outcome,[7],inactive
same,outcome,[8],inactive
same,outcome,[9],inactive
same,outcome,[11],inactive
same,AC50,[12],87.6 µM (active)
CCCCCCCC(=O)O,outcome,[1],inactive
same,outcome,[2],inactive
same,outcome,[3],inactive
same,outcome,[4],inactive
same,outcome,[5],inactive
same,outcome,[6],inactive
same,outcome,[7],inactive
same,outcome,[8],inactive
same,outcome,[9],inactive
same,outcome,[10],inactive
same,outcome,[11],inactive
Nc1cccc2c(N)cccc12,outcome,[1],inactive
same,outcome,[2],inactive
same,outcome,[3],inactive
same,outcome,[4],inactive
same,outcome,[5],inactive
same,outcome,[6],inactive
same,outcome,[8],inactive
same,outcome,[9],inactive
same,outcome,[10],inactive
same,AC50,[14],2.06 µM (active)
same,AC50,[15],30.1 µM (active)
same,outcome,[11],inactive
same,AC50,[12],48.9 µM (active)
same,outcome,[13],inactive
CCCCCCCCOC(=O)CCCCCCCCC(=O)OCCCCCCCC,outcome,[1],inactive
same,outcome,[2],inactive
same,outcome,[3],inactive
same,outcome,[4],inactive
same,outcome,[5],inactive
same,outcome,[6],inactive
same,outcome,[8],inactive
same,outcome,[9],inactive
same,outcome,[10],inactive
same,outcome,[11],inactive
same,outcome,[12],inactive
CCCCCCCCCCCCN1CCCC1=O,AC50,[1],35.8 µM (active)
same,outcome,[2],inactive
same,outcome,[3],inactive
same,outcome,[4],inactive
same,AC50,[5],41 µM (active)
same,outcome,[6],inactive
same,outcome,[7],inactive
same,outcome,[8],inactive
same,AC50,[9],34.7 µM (active)
same,outcome,[10],inactive
same,AC50,[14],17.4 µM (active)
same,AC50,[15],14.9 µM (active)
same,outcome,[11],inactive
same,AC50,[12],8.11 µM (active)
